# Assay results reported in PubChem BioAssay (EPA / NIEHS).
# Results filed as inconclusive are left out. Active and inactive are the calls of the source. How the source made its calls, unless noted: active means hit-call score of the fitted dose curve at least 0.9, where 1 is the maximum; inconclusive means response in the unintended direction; inactive means score below 0.9.
# Assays:
# [1] = target: Cellular tumor antigen p53 (Homo sapiens) (UniProt P04637); test: TOX21_p53_BLA_p2_ratio: Tox21 HCT-116 p53 Agonism Beta-lactamase Assay, Ratio, Phase 2 (AID 2283592)
# In short: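 Plated HCT116 p53-bla cells (4000/well) received compound after 5 h, then 16 h at 37C/5% CO2. CCF4-AM added, 2 h RT. Ratio of 460 to 530 nm emission taken as the p53 reporter signal.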
# [2] = target: Cellular tumor antigen p53 (Homo sapiens) (UniProt P04637); test: TOX21_p53_BLA_p5_ratio: Tox21 HCT-116 p53 Agonism Beta-lactamase Assay, Ratio, Phase 5 (AID 2283599)
# In short: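 HCT-116 cells carrying a p53-inducible beta-lactamase reporter were seeded at 4000 cells/well and dosed after 5 h with compound in DMSO (217-fold dilution). After 16 h at 37C, CCF4-AM substrate was added for 2 h, and the 460/530 nm emission ratio was scored as gain-of-signal versus DMSO.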
# [3] = CCTE_Harrill_HTTr_Viability_MCF7: CCTE's 6-hour Cell Viability Assessment for the High-Throughput Transcriptomics (HTTr) Platform, in MCF-7 cells cultured in DMEM + 10% fetal bovine serum, Harrill Lab (AID 2284010; active means hit-call score of the fitted dose curve at least 0.9, where 1 is the maximum; inactive means score below 0.9)
# In short: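 Propidium iodide exclusion, imaged by high-content analysis, gauged viability after a six-hour exposure across eight concentrations. Cells were MCF-7 grown in DMEM with 10% fetal bovine serum; fits run in both directions against DMSO.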
# [4] = CCTE_Harrill_HTTr_Apoptosis_MCF7: CCTE's 6-hour Apoptosis Assessment for the High-Throughput Transcriptomics (HTTr) Platform, in MCF-7 cells cultured in DMEM + 10% fetal bovine serum, Harrill Lab (AID 2284011; active means hit-call score of the fitted dose curve at least 0.9, where 1 is the maximum; inactive means score below 0.9)
# In short: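 MCF-7 (DMEM + 10% FBS), 384-well; 8-pt dilution series, 6 h chemical exposure; caspase-3/7 activation via CellEvent Caspase 3/7 Green, HCI; bidirectional fit vs DMSO.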
# [5] = CCTE_Harrill_HTTr_CellCount_MCF7: CCTE's Cell Proliferation Assessment for the High-Throughput Transcriptomics (HTTr) Platform, Harrill Lab (AID 2284012);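 further: cells exposed to compound for six hours; intended direction is loss of nuclei count meaning fewer cells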
# In short: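 Cell count from high-content imaging of Hoechst-labeled nuclei serves as viability/growth readout. Chemicals were applied to MCF-7 cells in eight concentrations for six hours, with fitting in both directions relative to DMSO.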
# [6] = target: Cellular tumor antigen p53 (Homo sapiens) (UniProt P04637); test: TOX21_p53_BLA_p3_ratio: Tox21 HCT-116 p53 Agonism Beta-lactamase Assay, Ratio, Phase 3 (AID 2283596)
# In short: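 Cells were seeded at 4000/well, rested 5 h at 37C, then dosed with DMSO compound solutions (217-fold dilution) for 16 h. CCF4-AM substrate was loaded for 2 h at room temperature, and the 460/530 nm emission ratio was fitted for gain of signal versus DMSO.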
# [7] = target: Cellular tumor antigen p53 (Homo sapiens) (UniProt P04637); test: TOX21_p53_BLA_p4_ratio: Tox21 HCT-116 p53 Agonism Beta-lactamase Assay, Ratio, Phase 4 (AID 2283601)
# In short: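 HCT116 cells carrying an inducible beta-lactamase reporter were plated at 4000 cells/well, rested 5 h, then exposed to compounds in DMSO (217-fold dilution) for 16 h at 37C. CCF4-AM substrate was loaded 2 h at room temperature; 460/530 nm emission ratio scored gain-of-signal versus DMSO.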
# [8] = TOX21_p53_BLA_p4_viability: Viability Assessment in the Tox21 HCT-116 p53 Agonism Beta-lactamase Assay, Phase 4 (AID 2283597);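 further: hits lower the luminescence signal meaning cytotoxicity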
# In short: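 Readout: ATP luminescence (CellTiter-Glo), measured 30 min after reagent addition at RT. The reagent followed a 2 h CCF4-AM incubation, and the cells had been exposed to compound for 16 h at 37C.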
# [9] = TOX21_p53_BLA_p5_viability: Viability Assessment in the Tox21 HCT-116 p53 Agonism Beta-lactamase Assay, Phase 5 (AID 2283600)
# In short: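 Workflow: seed 4000 cells per well, wait 5 h, add compounds (DMSO, 217-fold dilution), incubate 16 h, load CCF4-AM 2 h, add CellTiter-Glo, read luminescence after 30 min.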
# [10] = ACEA_ER_AUC_viability: ACEA Biosciences xCELLigence Real-Time Cell Analysis on Estrogen Receptor Agonism for Viability (AID 2283782);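 further: hit means loss of impedance signal meaning reduced cell growth or viability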
# In short: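 Continuous-exposure impedance cell analysis uses T-47D cells in charcoal-stripped serum, eight 1:4 dilutions topping at 100 uM final, biological duplicate. Area under the growth curve at 80 h is fitted against DMSO baseline.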
# [11] = target: Thyroid hormone receptor alpha (Rattus norvegicus) + Thyroid hormone receptor beta (Rattus norvegicus) (UniProt P18113+P63059); test: TOX21_TR_LUC_GH3_Antagonist_Followup: Tox21 GH3 Thyroid Hormone Receptor Antagonism Luciferase Follow-Up Assay (AID 2283942)
# In short: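 In a GH3 luciferase reporter line, test chemicals spanning 92 uM to 5nM final are co-incubated 24 h with 1.0 nM T3. Activity is expressed as relative luminescence units and analysed relative to DMSO.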
# THRB (gene 7068) = THRB (gene 7068) (UniProt P10828); test: TOX21_TRB_BLA_Antagonist_Followup_ratio: Tox21 Thyroid Hormone Receptor beta Antagonism Beta-lactamase (BLA) Follow-Up Assay, Ratio (AID 2283958)
# In short: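 Beta-lactamase reporter ratio (460/530 nm, CCF4-AM substrate, 2 h room temperature) was read in TRb-bla HEK293T cells after 18 h compound treatment (11 concentrations, triplicate) at 37C in 2% charcoal-stripped FBS medium. Loss of signal fitted against DMSO.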
# [12] = TOX21_TRB_BLA_Antagonist_Followup_viability: Viability Assessment in the Tox21 Thyroid Hormone Receptor beta Antagonism Beta-lactamase (BLA) Follow-Up Assay (AID 2283961)
# In short: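 TRβ-bla HEK293T (human TRβ LBD fused to GAL4 DBD), 3,000 cells/well, 2% charcoal-stripped FBS, phenol red-free medium; 18 h compound exposure, 37C; CellTiter-Glo 30 min RT; luminescence, loss-of-signal readout.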
# Chain of Cellular tumor antigen p53 (Homo sapiens) (P04637 whole entry, looked up): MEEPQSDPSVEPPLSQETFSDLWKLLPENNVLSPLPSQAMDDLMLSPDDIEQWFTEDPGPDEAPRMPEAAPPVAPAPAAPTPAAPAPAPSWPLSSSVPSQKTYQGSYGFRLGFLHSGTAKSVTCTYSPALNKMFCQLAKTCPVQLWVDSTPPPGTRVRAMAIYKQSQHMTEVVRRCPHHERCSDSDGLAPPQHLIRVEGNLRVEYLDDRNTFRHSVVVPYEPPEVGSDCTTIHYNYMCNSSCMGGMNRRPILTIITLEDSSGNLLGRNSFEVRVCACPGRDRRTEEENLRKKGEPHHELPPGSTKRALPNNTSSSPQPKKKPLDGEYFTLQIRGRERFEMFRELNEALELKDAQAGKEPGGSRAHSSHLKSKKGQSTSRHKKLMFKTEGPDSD
# Chain of THRB (gene 7068) (P10828 whole entry, looked up): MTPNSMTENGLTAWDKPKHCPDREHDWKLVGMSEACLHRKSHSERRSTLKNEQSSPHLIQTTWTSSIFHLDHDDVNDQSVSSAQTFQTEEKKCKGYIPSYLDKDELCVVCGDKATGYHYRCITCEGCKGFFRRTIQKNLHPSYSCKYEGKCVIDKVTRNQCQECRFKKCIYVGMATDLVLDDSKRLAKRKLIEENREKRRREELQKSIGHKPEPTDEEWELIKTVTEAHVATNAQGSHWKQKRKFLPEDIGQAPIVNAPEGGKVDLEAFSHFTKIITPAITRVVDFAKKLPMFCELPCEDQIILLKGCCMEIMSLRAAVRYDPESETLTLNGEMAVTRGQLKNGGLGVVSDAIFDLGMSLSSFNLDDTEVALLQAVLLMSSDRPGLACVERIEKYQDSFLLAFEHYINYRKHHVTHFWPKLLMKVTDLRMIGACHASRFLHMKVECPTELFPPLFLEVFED
structure (smiles),measurement,setting,value
CCCCc1c(C)nc(NCC)nc1OS(=O)(=O)N(C)C,outcome,[1],inactive
same,outcome,[2],inactive
same,outcome,[3],inactive
same,outcome,[4],inactive
same,outcome,[5],inactive
CCCN1CCC[C@H](c2cccc(O)c2)C1,outcome,[1],inactive
same,outcome,[6],inactive
same,outcome,[7],inactive
O=C1CN(O)C(c2ccccc2)=c2cc(Cl)ccc2=N1,outcome,[1],inactive
same,outcome,[8],inactive
same,outcome,[9],inactive
same,outcome,[7],inactive
COC(=O)C1(O)c2ccccc2-c2ccccc21,outcome,[1],inactive
same,outcome,[2],inactive
same,outcome,[9],inactive
same,outcome,[10],inactive
NC(=O)CN1CC(O)CC1=O (stereo unspecified),outcome,[1],inactive
same,outcome,[9],inactive
CC(C)=CCN1CC[C@@]2(C)c3cc(O)ccc3C[C@@H]1[C@@H]2C,AC50,[1],86.2 µM (active)
same,outcome,[6],inactive
same,outcome,[9],inactive
same,outcome,[7],inactive
C=CCN1C[C@H](C)N([C@H](c2ccc(C(=O)N(CC)CC)cc2)c2cccc(OC)c2)C[C@H]1C,outcome,[1],inactive
same,outcome,[8],inactive
same,outcome,[2],inactive
same,outcome,[7],inactive
O=S(=O)(Cl)Cl,outcome,[1],inactive
same,outcome,[2],inactive
same,outcome,[9],inactive
CON(C)C(=O)Nc1ccc(Cl)cc1,outcome,[1],inactive
same,outcome,[6],inactive
same,outcome,[7],inactive
COP(=S)(OC)Oc1ccc(S(N)(=O)=O)cc1,outcome,[1],inactive
same,outcome,[8],inactive
same,outcome,[2],inactive
same,outcome,[9],inactive
same,outcome,[7],inactive
COc1cccc([C@@]2(O)CCCC[C@@H]2CN(C)C)c1,outcome,[1],inactive
same,outcome,[6],inactive
same,outcome,[7],inactive
same,outcome,[3],inactive
same,outcome,[5],inactive
CCOc1cc(OP(=S)(OC)OC)nc(CC)n1,outcome,[1],inactive
same,outcome,[6],inactive
same,outcome,[7],inactive
O=C1CC[C@@]2(O)[C@H]3Cc4ccc(O)c5c4[C@@]2(CCN3CC2CC2)[C@H]1O5,outcome,[1],inactive
same,outcome,[6],inactive
same,outcome,[7],inactive
N#CCCC#N,outcome,[1],inactive
same,outcome,[8],inactive
same,outcome,[2],inactive
same,outcome,[9],inactive
CC(C)=CCOc1c2occc2cc2ccc(=O)oc12,outcome,[1],inactive
same,outcome,[8],inactive
same,outcome,[2],inactive
same,outcome,[9],inactive
same,outcome,[7],inactive
ClP(Cl)(Cl)(Cl)Cl,outcome,[1],inactive
same,outcome,[6],inactive
same,outcome,[7],inactive
CNC(=O)Oc1ccccc1C1OCCO1,outcome,[1],inactive
same,outcome,[2],inactive
same,outcome,[9],inactive
same,outcome,[7],inactive
O=C1OC2(c3cc(Br)c(O)cc3Oc3c2cc(Br)c(O)[c]3[Hg])c2ccccc21 (stereo unspecified),outcome,[1],inactive
same,outcome,[8],inactive
same,outcome,[2],inactive
same,outcome,[7],inactive
same,outcome,[11],inactive
same,outcome,THRB (gene 7068),inactive
same,outcome,[12],inactive
